Reference: publication PMC5540273 (PLoS ONE, 2017)

Assays:
Conditions in all cases: concentration: 1 μM, replicates: in singlicate; n = 1
MEK5 = test system: T1, MEK5
T1 construct: gene MAP2K5

MEK6 = test system: T2, MEK6
T2 construct: gene MAP2K6

MELK = test system: MELK
MERTK = test system: MERTK
MET = test system: MET
MINK = test system: T3, MINK
T3 construct: gene MINK1

MKK7 = test system: MKK7
MKNK1 = test system: MKNK1
MKNK2 = test system: MKNK2
MLCK = test system: T4, MLCK
T4 construct: gene MYLK3

MLK1 = test system: T5, MLK1
T5 construct: gene MAP3K9

MLK2 = test system: MLK2
MLK3 = test system: MLK3
MRCKA = test system: MRCKA
MRCKB = test system: T6, MRCKB
T6 construct: gene CDC42BPB

MST1R = test system: MST1R
MST1 = test system: T7, MST1
T7 construct: gene STK4

MST2 = test system: T8, MST2
T8 construct: gene STK3

MST3 = test system: T9, MST3
T9 construct: gene STK24

MST4 = test system: MST4
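Also: KINOMEscan kinase panel screen.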

| Structure (SMILES) | %Inh (MEK5) | %Inh (MEK6) | %Inh (MELK) | %Inh (MERTK) | %Inh (MET) | %Inh (MINK) | %Inh (MKK7) | %Inh (MKNK1) | %Inh (MKNK2) | %Inh (MLCK) | %Inh (MLK1) | %Inh (MLK2) | %Inh (MLK3) | %Inh (MRCKA) | %Inh (MRCKB) | %Inh (MST1R) | %Inh (MST1) | %Inh (MST2) | %Inh (MST3) | %Inh (MST4) |
| --- | --- | --- | --- | --- | --- | --- | --- | --- | --- | --- | --- | --- | --- | --- | --- | --- | --- | --- | --- | --- |
| CCn1cnc2c(NCc3ccccc3)ncnc21 [SKF-96418] | 38% | 9% | 0% | 0% | 0% | 12% | 17% | 0% | 0% | 0% | 0% | 27% | 0% | 0% | 0% | 0% | 0% | 14% | 5% | 0% |
| O=C(Nc1c(F)cccc1F)c1cc(C(=O)c2ccccc2F)c[nH]1 [GSK1326180] | 20% | 0% | 0% | 18% | 0% | 47% | 0% | 10% | 0% | 2% | 3% | 21% | 0% | 0% | 0% | 0% | 2% | 0% | 0% | 0% |
| Nc1ncc(-c2cn[nH]c2)c2scc(-c3ccc4c(c3)CCN4C(=O)Cc3ccccc3)c12 [GSK2593067] | 99.9% | 0% | 32% | 73% | 77% | 33% | 34% | 0% | 11% | 6% | 16% | 0% | 32% | 0% | 0% | 27% | 99.4% | 14% | 0% | 20% |
| Fc1cc(Cl)ccc1Nc1ccnc2cc(-c3ccc(CN4CCOCC4)o3)ccc12 [GW560109] | 99.8% | 0% | 0% | 28% | 51% | 58% | 10% | 13% | 77% | 0% | 2% | 0% | 0% | 13% | 0% | 0% | 0% | 0% | 0% | 0% |
| CC(C)c1nc(-c2cccc(NS(=O)(=O)c3c(F)cccc3F)c2)c(-c2ccnc(Nc3ccc(N4CCOCC4)nc3)n2)s1.Cl [GSK1723980] | 99.9% | 37% | 47% | 50% | 42% | 17% | 0% | 10% | 98.8% | 0% | 89% | 34% | 73% | 18% | 0% | 17% | 0% | 0% | 13% | 16% |
| Cc1cc(-c2c(-c3ccc(F)cc3)ncn2CCCN2CCOCC2)nc(N)n1 [SB-222517] | 26% | 29% | 0% | 0% | 0% | 15% | 0% | 0% | 0% | 0% | 5% | 49% | 0% | 0% | 20% | 18% | 13% | 20% | 5% | 1% |
| COc1cccc2c(-c3ccncc3)c(-c3ccc(F)cc3)nn12 [GW468513] | 33% | 0% | 0% | 0% | 84% | 78% | 0% | 22% | 0% | 6% | 0% | 1% | 4% | 60% | 67% | 15% | 31% | 0% | 0% | 0% |
| Cl.Cl.NCC(NC(=O)c1cc(-c2cccnc2)c(-c2ccnc3[nH]ccc23)s1)c1ccccc1 (stereo not drawn) [GSK1323434] | 59% | 0% | 20% | 13% | 0% | 80% | 0% | 0% | 56% | 51% | 0% | 0% | 48% | 39% | 35% | 84% | 0% | 8% | 0% | 15% |
| NCCC(NC(=O)c1cc(Br)c(-c2ccnc3[nH]ccc23)s1)c1ccccc1.O=C(O)C(F)(F)F.O=C(O)C(F)(F)F (stereo not drawn) [GSK1307810] | 18% | 8% | 74% | 25% | 24% | 55% | 18% | 32% | 93.9% | 85% | 0% | 0% | 0% | 86% | 99.1% | 29% | 0% | 4% | 11% | 23% |
